Shown are actives, neighbours in structure and some others; about 13% of the full set was active somewhere.
FMDV inh: High Throughput Screening for Foot and Mouth Disease Virus Antivirals; FMDV antiviral cell-based qHTS; Potency, µM (series often up to 57.9 µM), without a hit: at the top dose activity change, negative = inhibition, usual class: inhibitors; 410,000 compounds, 1.2% hits; AID 1159524, 2015; calls by dose curve; tested in HEK293T cells; also: read-out not given here; potency is read from the fitted curve at half-maximal effect; % is scaled to controls: 0 for no effect and ±100 for the full control effect; nearly all actives have a fitted effect of over 45% in size
HCV inh: qHTS Assay for Inhibitors of Hepatitis C Virus (HCV) | Huh7.5.1 HCVcc-Cre infection, luciferase reporter, 44 h | Potency, µM (top dose mostly 41.8 µM), for the others: top-dose activity change, negative = inhibition, actives largely listed as inhibitors | 340,000 compounds, 3.4% hits | AID 651820, 2012; active = well fitted inhibition curve with a large enough effect; inconclusive = small, poorly fitted or top-dose-only effect, or another doubt; inactive = no such curve, though single readings can be large or run the other way; also: potency is read from the fitted curve at half-maximal effect; % is scaled to controls: 0 for no effect and ±100 for the full control effect
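Seed cells (1,000/well) for 4 h; treat with compound and infect with HCVcc-Cre, moi about 0.5. Incubate 44 h, then detect luciferase activity.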
Cycloheximide cs: Cycloheximide Counterscreen for Small Molecule Inhibitors of Shiga Toxin; cell reporter, cycloheximide protein synthesis inhibition counterscreen; max response, %; 300,000 compounds, 12% hits; in the data active = max response mostly above about 13%, no sharp cut-off; inactive = mostly below about 14%; also: read at 38.3 µM for the half of the compounds with a filed dose; 0% is about no effect
MARV entry inh: qHTS for inhibitors of binding or entry into cells for Marburg Virus; Marburg virus pseudotyped entry inhibition, cell reporter; Potency, µM (doses to about 37.8 µM), for inactives: at the top dose activity change, negative = inhibition, hits mostly inhibitors; 300,000 compounds, 1.8% hits; calls by dose curve; tested in HEK293 cells; also: potency is read from the fitted curve at half-maximal effect; % is scaled to controls: 0 for no effect and ±100 for the full control effect
LASV entry inh: qHTS for Inhibitors of binding or entry into cells for Lassa Virus; Lassa virus pseudotype entry inhibition, cell reporter; Potency, µM (series often up to 37.9 µM), without a hit: top-dose activity change, negative = inhibition, actives largely listed as inhibitors; 300,000 compounds, 1.2% hits; AID 540256, 2011; calls by dose curve; tested in HEK293 cells; also: potency is read from the fitted curve at half-maximal effect; % is scaled to controls: 0 for no effect and ±100 for the full control effect; nearly all actives have a fitted effect of over 50% in size
Shiga inhibitor: A qHTS for Small Molecule Inhibitors of Shiga Toxin; Vero cells, Shiga toxin protein synthesis inhibition reporter; inhibition, % at 38.7 µM; 290,000 compounds, 9.2% hits; AID 2315, 2010; in the data active = inhibition mostly above about 28%, no sharp cut-off; inactive = mostly below about 43%; also: 0% is about no effect
Active calls of the source: *; ? = inconclusive; · = not tested or not shown; + = active, no number; [ ] = another dose, or the depositor's remark.

SMILES	FMDV inh	HCV inh	Cycloheximide cs	MARV entry inh	LASV entry inh	Shiga inhibitor
C(=N\Nc1ncnc2sc3c(c12)CCC3)/c1cccs1	·	·	-4	-7%	·	-20
CC(=O)c1ccc2c(c1)N(C)c1ccccc1S2	-6%	?	15*	?	7%	15*
COC(C/C=C\[C@@H](O)[C@H](C)OCc1ccccc1)OC	13%	5%	·	·	·	·
CN(C)c1ccc(CN(C(=O)c2ccc(Cl)c([N+](=O)[O-])c2)C2CCS(=O)(=O)C2)cc1 (centres undefined)	-15%	?	15	11µM*	?	7
Cc1ccc(S(=O)(=O)N2CCOC23CCN(C(=O)c2ccc(Cl)cc2Cl)CC3)cc1	-24%	-4%	-4	·	·	-7
O=C(/C=C/c1cccc([N+](=O)[O-])c1)c1ccc2c(c1)OCCO2	-18%	-28%	-1	?	-5%	-6
Cc1noc(C)c1CSc1nnc(-c2ccncc2)n1-c1ccc(Cl)c(Cl)c1	-16%	16%	-2	0%	4%	-15
CC(=O)c1sc(NC(=O)c2cnc(Cl)c(Cl)c2)nc1C	-14%	-11%	14*	?	·	84*
CC(C)(C)NC(=S)NNC(=O)c1cccc(Br)c1	22%	6%	40*	·	·	74*
CCOc1ccc(NC(=O)CCNC(=O)c2ccco2)cc1	12%	-17%	19*	13%	-18%	14
Cc1ccc(C)c(Nc2nc(N)c3ccccc3n2)c1	-24%	-6%	26*	?	-8%[46.1 µM]	73*
CCc1ccc(NC(=O)c2onc(C)c2Cl)cc1	0%	2%	59*	·	·	56*
COc1cc(C(O)P(=O)(OC(C)C)c2ccc(N(C)C)cc2)cc(OC)c1OC (centres undefined)	4%	2%	-3	12%	0%	-6
CSc1nc(C)cc(OCCNS(=O)(=O)c2cc(C)ccc2C)n1	9%	22µM*	-1	-9%	16%	-17
O=C(NCCCn1ccnc1)C(=O)Nc1ccccc1	52%	32%	16*	-3%[46.1 µM]	·	28
CC(=O)Oc1ccc(C(=O)NCCc2ccccc2)cc1	-21%	4%	15*	?	7.1µM*	36
Cc1ccc(NC(=O)COC(=O)c2ccc(S(=O)(=O)N3CCCCC3)cc2)cc1	-13%	6%	·	·	·	·
CC(=O)c1ccc(N2CCN(C(=O)C3CCC3)CC2)cc1	38%	8%	14*	4%	1%	-6
FC(F)C(F)(F)c1cc(-c2ccc(Cl)cc2)n[nH]1	-18%	?	31*	-11%[14.2 µM]	3%	46*
C[C@@H](C(=O)NCCc1ccccc1)N1C(=O)N2CCc3c([nH]c4ccccc34)[C@@]2(C)C1=O	-33%	11µM*	19*	·	·	21*
Cc1cccc(NC(=O)CN2C(=O)N/C(=C/c3cc(C)n(C(C)C)c3C)C2=O)c1	0%	?	-1	?	?	37
O=C(O)c1ccc2c(c1)C(=O)/C(=C\c1ccco1)C2=O	-17%	-2%	-2	·	·	6
Cc1cccc(-c2nc(CN3CCCC(C(=O)NC4CCCCCC4)C3)c(C)o2)c1 (centres undefined)	?	?	-3	?	?	-18
CC1CCN(C(=O)COC(=O)c2cccs2)CC1	-16%	21%	·	13%	3%	·
O=C1c2ccccc2C(=O)N1Cc1cc(-c2ccccc2)no1	·	13%	19*	22%	-6%	27*
SMILES	FMDV inh	HCV inh	Cycloheximide cs	MARV entry inh	LASV entry inh	Shiga inhibitor
N#Cc1cccc(N=Cc2c(O)ccc3ccccc23)c1	-24%	-25%	-1	-21%	-12%	-4
CN(CC(=O)NC1CCCCCC1)S(=O)(=O)c1ccccc1	29%	1%	12*	29%	?	34*
CN1CC(=O)Nc2ccc(F)cc2C1=O	-18%	-28%	1	-13%[46.1 µM]	-3%	-12
O=C(COc1ccc(Br)cc1Cl)NC(=O)Nc1ccc2c(c1)OCCO2	29%	-6%	36*	19%[46.1 µM]	-4%[46.1 µM]	63*
CC1CCCCN1C(=O)CSc1nc2ncccc2[nH]1 (centres undefined)	16%	19%	9	·	·	28
Cc1ccc(OCC(=O)NC2CCCC(C)C2C)c([N+](=O)[O-])n1 (centres undefined)	-15%	4%	·	·	·	·
COc1ccc(/C=C/C(=O)OCC(=O)N2CCCCCC2)cc1OC	20%	-28%	·	-3%[46.1 µM]	-6%[46.1 µM]	·
COc1cccc(-c2nc(N3CCC(C)CC3)c3ccccc3n2)c1O	-25%	?	-6	?	-43%	-24
O=C(c1cc(-c2ccccc2)on1)N1CCN(c2ccccc2)CC1	-1%	8%	2	12%[46.1 µM]	8%[46.1 µM]	-3
Cc1ccc(NC(=O)c2ccccc2F)c(NC(=O)c2ccccc2F)c1	8%	-24%	·	?	?	·
Cc1csc2ncc(C(=O)NCCC(c3ccccc3)c3ccccc3)c(=O)n12	-10%	7%	2	-19%[46.1 µM]	-18%[46.1 µM]	-3
COc1ccc(C)cc1Nc1nc(N)c2cc(OC)c(OC)cc2n1	-27%	?	5	?	?	4
c1cncc(-c2nc3ccccc3s2)c1	35%	?	39*	·	·	112*
CCNC(=S)N/N=C/c1sc(N2CCCCC2)nc1-c1cccs1	12%	-4%	30*	17%	-3%	+
Cc1ccc(NC(=O)CC(=O)Nc2ccc(C)c(C)c2)cc1C	-2%	-12%	-6	-4%[46.1 µM]	6%	-8
Oc1ccc(-c2nnc(Nc3cccc(O)c3)c3ccccc23)cc1	-16%	?	-2	·	·	32
Cc1ccc2c(C)c(C(=O)N(C)C(C)c3ccncn3)oc2c1C (centres undefined)	34%	-26%	13*	·	·	54*
Cc1cc(C(=O)N2CCc3c([nH]c4ccccc34)C2c2c(F)cccc2Cl)no1 (centres undefined)	-13%	-7%	-1	?	?	4
O=C(Cc1nc2ccccc2s1)c1ccc(O)cc1O	·	-7%	41*	1%	·	65*
COc1ccc(C)cc1NC(=O)c1nnn(CC(=O)Nc2c(C)cccc2C)c1N	-1%	·	·	·	-26%[46.1 µM]	·
COc1ccc(-c2ccc3ccccc3n2)cc1OC	39%	?	46*	-1%[46.1 µM]	-11%	133*
CCN(CC)C(=O)c1[nH]cnc1C(=O)Nc1ccon1	-7%	2%	·	·	·	·
Fc1ccccc1-c1nc(-c2ccncc2)no1	2%	0%	24*	·	·	41*
CNC(=S)N/N=C/c1cn(Cc2ccc(F)cc2)c2ccccc12	?	32µM*	-2	?	?	-8
COc1ccc(CN2CCCC(CO)(Cc3cccc(Cl)c3)C2)cc1OC (centres undefined)	0%	?	-2	?	-42%[46.1 µM]	-8
COc1ccc(NC(=O)CN(C)C(=O)CCCc2nc3ccccc3s2)cc1	25%	1%	·	?	-2%	·
